Measurements: PubChem BioAssay AID504850 (National Center for Advancing Translational Sciences (NCATS), 2011)
Hit rate of the full screen: of about 2,300 compounds, about 1,200 (52%) were called active. About 34% were inconclusive and are not listed. Calls follow the shape of the dose curve; as a rule, active = well fitted inhibition curve with a large enough effect; inconclusive = small, poorly fitted or top-dose-only effect, or effect the other way; inactive = no such curve, though single readings can be large or run the other way. The set was probably picked from earlier hits. The list shows a part of the results.

Test: Confirmation screen for delayed death inhibitors of the malarial parasite plastid, 48 hour incubation; also: nearly all actives have a fitted effect of over 65% in size
Conditions: P. falciparum-infected erythrocytes, luciferase growth; series mostly up to 28.7 µM
Description: The goal of this screen is to discover new antimalarial compounds that act by inhibiting the development of the apicoplast in the malarial parasite Plasmodium falciparum. The biochemical processes that make this organelle essential for erythrocytic stage parasites are not well understood. However, antibiotics, such as azithromycin and tetracycline, which target the apicoplast translational machinery, have a potent antimalarial effect. […] We have developed a cell-based assay that measures parasite growth based on the expression of an integrated copy of a firefly luciferase reporter. To detect small molecules that cause this "delayed death phenotype, erythrocytes infected with the luciferase-expressing parasites were incubated with compounds for either one or two generations, corresponding to 48 and 96 hours, respectively. Compounds that inhibit parasite growth in the second generation, but not the first, should be enriched in antimalarials that target the apicoplast. Growth inhibition is detected by a decrease in luciferase activity. MLPCN Grant: R21 NS059500 Assay Provider: David Fidock and Eric Ekland, Columbia University Keywords: NIH Roadmap, MLPCN, MLI, MLSMR, qHTS, NCGC, qHTS, malaria, luciferase, viability
Four microliters of culture medium (RPMI 1640 with 0.5% w/v Albumax (GIBCO), 24 mM sodium bicarbonate and 10 ug/mL gentamycin) were dispensed by a Multi-drop Combi into white solid 1536-well plates (Grenier) and 23 nL compound was added by a pin tool. Four microliters of infected erythrocytes (2% hematocrit, 0.1% parasitemia final concentration) in culture medium were dispensed and the plates incubated for 48 hours at 37 C in 5% CO2. Two microliters of luciferase detection reagent was added and luminescence was detected by a ViewLux (PerkinElmer) reader.
Potency is read from the fitted curve at half-maximal effect.

Question: With `O=C(Nc1c2c(nn1-c1ccc([N+](=O)[O-])cc1)CS(=O)(=O)C2)c1cccs1` as the compound, how does the Potency read?
Answer: inactive

Question: For `C/C=C(\C)CN1CCc2cc(OC)c(OC)cc2C1`, which Potency is on record?
Answer: inactive

Question: For `CCCc1c(C)c2cccc(C)c2[nH]c1=O`, which Potency is on record?
Answer: inactive

Question: With `CCN(CC)Cc1cc2[nH]c3c4ccc(Cl)cc4ncc3c2cc1OC` as the compound, how does the Potency read?
Answer: 0.178 µM (active)

Question: With `Clc1ccc2nnnc(-c3ccccc3)c2c1` as the compound, how does the Potency read?
Answer: 3.98 µM (active)

Question: For `Cc1[nH]c(C)c(S(=O)(=O)N2CCN(c3cccc(C(F)(F)F)c3)CC2)c1C(=O)N1CCCCC1`, which Potency is on record?
Answer: inactive

Question: For `CN(C)S(=O)(=O)c1cccc(NC(=O)CSc2cccc3cccnc23)c1`, which Potency is on record?
Answer: 11.2 µM (active)

Question: For `COc1ccc(CCNS(=O)(=O)c2ccc(Br)s2)cc1`, which Potency is on record?
Answer: inactive

Question: Which Potency does the source give for `COC(=O)c1ccc(C2N=C(c3cccs3)CC(c3ccccc3O)N2)cc1` (stereo unspecified) here?
Answer: 8.91 µM (active)

Question: For `Clc1cccc(CN2CCc3c([nH]c4ccccc34)C2)c1`, which Potency is on record?
Answer: 12.6 µM (active)

Question: For `Cc1ccc2[nH]c3c(c2c1)CCCC3NC(=O)CCl` (stereo unspecified), which Potency is on record?
Answer: 4.47 µM (active)

Question: With `O=C1c2ccccc2C(=Nc2ccccc2)C1c1cccc(Br)c1` (stereo unspecified) as the compound, how does the Potency read?
Answer: 3.98 µM (active)

Question: With `O=C(N[C@@H](Cc1ccccc1)C(=O)CCl)OCc1ccccc1` as the compound, how does the Potency read?
Answer: inactive

Question: For `CSCCC(NC(=O)c1ccccc1Cl)C(=O)N1CCN(C(c2ccccc2)c2ccccc2)CC1` (stereo unspecified), which Potency is on record?
Answer: 3.98 µM (active)

Question: For `CCCCN(CCCNC(=O)c1ccc(CS(=O)(=O)c2ccc(OC)cc2)o1)Cc1ccccc1`, which Potency is on record?
Answer: 12.6 µM (active)

Question: For `COc1ccc(-n2c(C)cc(C(=O)COC(=O)Cc3n[nH]c(=O)c4ccccc34)c2C)cc1`, which Potency is on record?
Answer: 5.62 µM (active)

Question: For `CCc1ccccc1Nc1nc(N)nc(COC(=O)CCNS(=O)(=O)c2ccccc2)n1`, which Potency is on record?
Answer: 12.6 µM (active)

Question: For `CCOc1ccc(CCNC(=O)CCCn2nc(C)c3c(C)n(-c4ccccc4)nc3c2=O)cc1`, which Potency is on record?
Answer: 11.2 µM (active)

Question: Which Potency does the source give for `COc1cccc(-c2sc3ccc(OC)cc3c2-c2cc(F)cc(OC)c2)c1` here?
Answer: 11.2 µM (active)

Question: For `O=C(Nn1c(-c2ccccc2)nc2ccccc2c1=O)c1ccco1`, which Potency is on record?
Answer: inactive

Question: For `CC(C)CC1NC(=S)N(Cc2ccccc2)C1=O` (stereo unspecified), which Potency is on record?
Answer: 5.01 µM (active)

Question: Which Potency does the source give for `O=C(Nc1ccc(S(=O)(=O)N2CCOCC2)cc1)c1ccc([N+](=O)[O-])o1` here?
Answer: 3.16 µM (active)

Question: With `OC1CCN(c2c3c(nc4cc(-c5ccc(Cl)cc5)nn24)CCC3)CC1` as the compound, how does the Potency read?
Answer: 7.08 µM (active)

Question: With `Cc1c(OC(C)C(=O)NCC2CCC(C(=O)O)CC2)ccc2c1oc(=O)c1ccccc12` (stereo unspecified) as the compound, how does the Potency read?
Answer: 14.1 µM (active)

Question: With `CC1(C)CCSC(/C=C/c2ccccc2)=N1` as the compound, how does the Potency read?
Answer: 7.94 µM (active)

Question: For `Cc1cc(=O)n2nc(N3CCC(C(=O)NCc4ccc(Cl)cc4)CC3)sc2n1`, which Potency is on record?
Answer: 12.6 µM (active)

Question: For `O=C(CCCN1C(=O)/C(=C\c2ccco2)SC1=S)Nc1ccc2ccccc2c1`, which Potency is on record?
Answer: inactive

Question: With `CCOC(=O)C1CCN(c2cc3c(cc2NC(=O)c2ccccc2Cl)n(C)c(=O)n3C)CC1` as the compound, how does the Potency read?
Answer: 11.2 µM (active)

Question: With `CN(c1ccccc1)S(=O)(=O)c1ccc(NC(=O)c2nc(S(C)(=O)=O)ncc2Cl)cc1` as the compound, how does the Potency read?
Answer: inactive

Question: For `O=C(CSc1nnc(COc2ccccc2)n1-c1ccccc1)c1cccs1`, which Potency is on record?
Answer: 14.1 µM (active)

Question: With `O=C(Cn1c(=O)sc2ccccc21)Nc1nc2c(s1)CCCC2` as the compound, how does the Potency read?
Answer: inactive

Question: With `CCCCCCCCCC[n+]1cccc2c3ccccc3ccc21` as the compound, how does the Potency read?
Answer: 0.891 µM (active)

Question: With `COc1ccc(-c2cc(-c3ccccc3)nc(SC(C)C(=O)O)c2C#N)cc1` (stereo unspecified) as the compound, how does the Potency read?
Answer: 14.1 µM (active)

Question: For `Cc1ccc(-n2nnnc2SCC(=O)Nc2ccccc2-c2ccccc2)cc1C`, which Potency is on record?
Answer: inactive

Question: For `O=C(NCc1ccc2c(c1)OCO2)c1nc(S(=O)(=O)Cc2ccccc2F)ncc1Cl`, which Potency is on record?
Answer: inactive

Question: Which Potency does the source give for `CN(c1ccccc1)S(=O)(=O)c1cc(C(=O)N2CCN(c3ncccn3)CC2)ccc1Cl` here?
Answer: 11.2 µM (active)

Question: With `CN(C)c1ccc(O)c2c1CC1CC3[C@@H](N(C)C)C(=O)C(C(N)=O)=C(O)[C@]3(O)C(=O)C1=C2O` (stereo partly specified) as the compound, how does the Potency read?
Answer: 2.24 µM (active)

Question: With `CC(C)(C)c1ccc(C(O)CCCN2CCC(C(O)(c3ccccc3)c3ccccc3)CC2)cc1` (stereo unspecified) as the compound, how does the Potency read?
Answer: 12.6 µM (active)

Question: Which Potency does the source give for `O=C(CSc1nc(-c2ccco2)cc(C(F)(F)F)n1)Nc1ccccc1C(F)(F)F` here?
Answer: 14.1 µM (active)

Question: For `COc1ccccc1C(=O)Nc1ccc2nc3n(c(=O)c2c1)CCCC3`, which Potency is on record?
Answer: 11.2 µM (active)

Question: With `COCCN(C(=O)c1ccccc1F)c1nnc(-c2ccc(OC)cc2)s1` as the compound, how does the Potency read?
Answer: 10 µM (active)

Question: For `COC(=O)c1ccc(NC(=O)c2cccc(NC(=O)c3ccccc3)c2)cc1`, which Potency is on record?
Answer: 8.91 µM (active)

Question: For `CCOC(=O)c1ccc(N2N=C(C)/C(=C/C=C/c3ccco3)C2=O)cc1`, which Potency is on record?
Answer: 6.31 µM (active)

Question: For `CSc1ccccc1OCc1cc(C(=O)NCCn2ccnc2C)no1`, which Potency is on record?
Answer: inactive

Question: Which Potency does the source give for `Cc1[nH]c(=O)[nH]c(=O)c1S(=O)(=O)N1CCCC(C(=O)N2CCN(c3cccc(C(F)(F)F)c3)CC2)C1` (stereo unspecified) here?
Answer: 12.6 µM (active)

Question: Which Potency does the source give for `CCC(CC)COC(=O)C1=C(C)NC(=O)NC1c1ccccc1Br` (stereo unspecified) here?
Answer: 12.6 µM (active)
